Source: PubChem BioAssay (National Center for Advancing Translational Sciences (NCATS))
Compounds with a hit are over-represented: about 6.9% of the library has one in this group of screens.
Vif-APOBEC3G blk = inhibitors of Vif-APOBEC3G interaction. Q9HC16. HeLa A3G-eYFP + Vif (tagged APOBEC3G with the HIV-1 protein that degrades it), YFP fluorescence, overnight. Potency, µM (doses to about 46.1 µM), for the others: at the highest dose activity, negative = active, usual class: inhibitors. 0.076% of 410,000 active; also: potency is read from the fitted curve at half-maximal effect; % is scaled to controls: 0 for no effect and ±100 for the full control effect; nearly all actives have a fitted effect of over 60% in size
Target sequence (Q9HC16 whole entry, looked up): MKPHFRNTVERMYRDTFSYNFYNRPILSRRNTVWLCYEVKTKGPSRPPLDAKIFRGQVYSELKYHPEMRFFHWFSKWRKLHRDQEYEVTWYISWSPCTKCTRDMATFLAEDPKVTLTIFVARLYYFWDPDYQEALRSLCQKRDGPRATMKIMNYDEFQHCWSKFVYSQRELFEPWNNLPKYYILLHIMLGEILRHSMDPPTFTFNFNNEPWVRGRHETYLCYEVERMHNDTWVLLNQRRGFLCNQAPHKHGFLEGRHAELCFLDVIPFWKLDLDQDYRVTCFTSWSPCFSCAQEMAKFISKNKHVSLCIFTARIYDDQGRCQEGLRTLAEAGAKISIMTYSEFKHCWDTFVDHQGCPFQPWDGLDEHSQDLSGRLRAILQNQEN
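HeLa cells stably expressing Vif and C-terminally eYFP-tagged A3G, seeded overnight at 37 deg C, then exposed to compound by pintool overnight at 37 deg C. Rise in yellow fluorescence (Ex 488/Em 500-530, Acumen) marks blocked Vif-driven A3G degradation.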
Giardia killer = kills Giardia lamblia; activity change, % at 7.66 µM, hits read low; AID 540267; 0.15% of 340,000 active; Giardia lamblia trophozoite viability; in the data active = activity change below about -80%; inconclusive = between about -30% and that limit;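 also: parasites exposed to compound for two days anaerobically before the ATP read; % is scaled to controls: 0 for no effect and ±100 for the full control effect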
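Luminescence from cellular ATP indicates surviving trophozoites (100 cells/well) following 48 hrs anaerobic compound treatment at 37 deg C; signal develops 15-30 min at room temperature.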
IL1B secr inh = inflammasome signaling inhibition, IL-1 beta readout; THP-1 LPS/ATP IL-1B secretion, AlphaLISA, 16 h; stronger effect = lower value; 4.7% of 360,000 active; activity change, % at 57.5 µM; in the data active = activity change below about -50%; inconclusive = mostly about -30% to -49%; also: % is scaled to controls: 0 for no effect and ±100 for the full control effect
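THP-1 cells pretreated 1 hr with compounds (up to 57.5 uM final), then stimulated with LPS (250 ng/mL final) plus ATP (1.25 mM final); secreted IL-1B measured by AlphaLISA after 16 hr, decreased signal indicating inhibition.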
SW480 rerep = inducers of DNA re-replication in SW480 colon cancer cells. SW480 DNA re-replication, Hoechst DNA content imaging, 48 h. Potency, µM (series often up to 46.1 µM), without a hit: at the highest dose re-replication activation, actives largely listed as activators. 1.8% of 340,000 active; also: potency is read from the fitted curve at half-maximal effect; % of control where 0% means no effect; nearly all actives have a fitted effect of over 55% in size
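250 cells/well; 23 nL cpd via pin tool; 48 hr, 37 C, 5% CO2; Hoechst 40 min; imager read of total nuclear intensity, ex 405/em 500-530 nm.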
MCF10A rerep = inducers of DNA re-replication in MCF 10A breast cells. MCF 10A DNA re-replication, Hoechst nuclear intensity, 48 h. Potency, µM (titrated, usually from 46.1 µM), for inactives: at the highest dose activity, positive = re-replication, actives largely listed as activators. 2.9% of 350,000 active. AID 624296; also: potency is read from the fitted curve at half-maximal effect; % of control where 0% means no effect; nearly all actives have a fitted effect of over 50% in size
Vif-APOBEC3F blk = blocks the Vif interaction with APOBEC3F. HeLa A3F-eYFP + Vif (tagged APOBEC3F with the HIV-1 protein that degrades it), YFP fluorescence increase. Potency, µM (doses to about 46.1 µM), inactives show top-dose activity, negative = active. 0.2% of 390,000 active; also: potency is read from the fitted curve at half-maximal effect; % of control where 0% means no effect; nearly all actives have a fitted effect of over 65% in size
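HeLa cells stably expressing Vif plus C-terminally eYFP-tagged A3F were seeded, incubated overnight at 37 deg C, dosed with compound, incubated overnight again at 37 deg C. Yellow fluorescence (Ex 488/Em 500-530) reported blocked Vif-mediated A3F-eYFP degradation.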
* = called active by the depositor; ? = inconclusive; . = no result given. Unless noted, calls follow the shape of the dose curve; as a rule, active = well fitted curve in the direction sought with a large enough effect; inconclusive = small, poorly fitted or top-dose-only effect, or another doubt; inactive = no such curve, though single readings can be large; an effect the other way counts as inactive or inconclusive.

SMILES	Vif-APOBEC3G blk	Giardia killer	IL1B secr inh	SW480 rerep	MCF10A rerep	Vif-APOBEC3F blk
CC(C)(C)OC(=O)NCCCC[C@H](NC(=O)c1[nH]cnc1C(=O)Nc1ccccc1)C(=O)OC(C)(C)C	-3.1%	1.9	?	?	?	-2.5%
O=C(/C=C/c1ccccc1Cl)NNC(=O)c1cccs1	-0.5%	-0.3	-17.5	-8.0%	-3.7%	4.1%
Cc1ccc2nc(-c3cccc(NS(C)(=O)=O)c3)cc(-c3ccccc3)c2c1	-8.7%	43.7	-100.5*	?	?	-15.4%
Cc1ccc(-n2cc(CN3CCN(Cc4nccn4C)CC3)c(-c3ccc(F)cc3)n2)cc1	0.7%	0.2	?	3.5%	6.9%	-10.6%
CN(C)C(=O)c1cccc(-c2cnc3c(NC=O)cc(-c4ccccc4N(C)C)cn23)c1	?	.	24.2	.	.	.
O=S(=O)(c1ccc(OC(F)(F)F)cc1)N1CCC(O)(c2cccc(C(F)(F)F)c2)CC1	0.3%	3.4	12.4	-2.3%	14.4%	-11.5%
Cc1ccc(C)c2[nH]c(=O)c(CN(Cc3ccc4c(c3)OCO4)Cc3nnnn3Cc3ccco3)cc12	-8.0%	6.5	-60.2*	?	?	0.7%
COc1ccc2[nH]c(S(=O)Cc3ncc(C)c(OC)c3C)nc2n1 (centres undefined)	.	.	.	-2.3%	?	.
OC(COc1cccc2ccccc12)CN1CCN(c2cccc(Cl)c2)CC1 (centres undefined)	-2.2%	10.9	0.0	14.1%	25.9µM*	-3.9%
CNC(=S)N/N=C(\C)c1ccc2c(c1)OCCO2	-5.4%	9.7	13.0	-5.4%	-2.8%	4.4%
CC1(C)OC(=O)C2(Cc3cc(C(F)(F)F)ccc3N3CCCCC32)C(=O)O1 (centres undefined)	4.9%	-8.9	.	.	.	.
CC12CCC=CC1C(c1ccc3ccccc3c1C=Cc1ccccc1)N(Cc1ccccc1)C2=O (centres undefined)	0.0%	2.0	.	.	.	.
S=C(NCC1CCCO1)N1CCN(c2nc(-c3ccccc3)cs2)CC1 (centres undefined)	-1.1%	-23.2	-57.9*	?	10.6%	-1.2%
CCN(c1ccccc1)S(=O)(=O)c1ccc2ccccc2c1	-0.6%	6.7	6.9	4.0%	?	-1.0%
COC(=O)C[C@H]1CC[C@H](NC(=O)c2ccc(F)cc2)[C@@H](CO)O1	.	.	20.0	.	.	.
COc1ccc2nc(N=Nc3ccc(O)c4ccccc34)sc2c1	0.5%	4.0	-0.2	?	8.2µM*	3.0%
CCOC(=O)C1(CC2CC2)CCN(C(=O)c2cc(C3CC3)nc3ccccc23)CC1	0.8%	18.5	-83.7*	-9.0%	?	1.9%
COc1ccccc1C(C[N+](=O)[O-])c1c(N)n(C)c(=O)n(C)c1=O (centres undefined)	?	9.4	-57.8*	?	?	-6.5%
COc1cc(NC(=O)c2cccc(C)c2)ccc1NC(=O)c1cc2ccccc2o1	-8.7%	6.5	21.4	15.2%	2.59µM*	0.8%
CC(C)(C)c1ccc(C(=O)Nc2ccc(CN3CCS(=O)(=O)CC3)cc2)cc1	4.6%	-16.4	-60.4*	-7.0%	5.1%	15.5%
Cc1ccc2cc3c(N)nn(C(=O)c4cccc(F)c4)c3nc2c1	0.5%	.	.	.	.	5.3%
CC(C)c1cc(-c2nc(-c3ccccc3)no2)n[nH]1	2.8%	.	.	.	.	-0.3%
COc1ccc(S(=O)(=O)Nc2cc3c(cc2NCc2ccccc2)n(C)c(=O)n3C)cc1OC	-2.8%	.	.	.	.	-5.5%
COc1ccccc1N1CCN(CC(O)COc2ccc(C)c(C)c2)CC1 (centres undefined)	-5.5%	16.1	-11.0	?	?	-5.9%
Cc1noc2ncnc(Sc3c(Cl)cccc3Cl)c12	-24.3%	3.2	-114.8*	?	4.47µM*	-2.1%
O=C(c1ccc(C(F)(F)F)cc1)N1CCC(=O)N([C@H](COCc2ccc(C(F)(F)F)cc2)Cc2ccccc2)CC1	.	.	0.0	.	.	.
